# Bioassay records (PubChem BioAssay)
# GAA glycogen mod = qHTS Assay for Inhibitors and Activators of Human alpha-Glucosidase Cleavage of Glycogen; Lysosomal alpha-glucosidase (Homo sapiens), P10253; recombinant GAA, glycogen substrate, Amplex Red glucose oxidase fluorescence; Potency, µM (titrated, usually from 76.4 µM), inactives show top-dose activity change, negative = inhibition, actives largely listed as inhibitors; actives 0.38% (n = 300,000);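 further: potency means the concentration at half of the fitted maximal effect; 0% = full enzyme reaction and -100% = no-enzyme basal signal; the screen sought inhibitors and activators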
#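 qHTS, 1536-well; enzyme 4 nM final; cpd up to 77 uM; substrate bovine liver glycogen 30 ug; 50 mM citrate/phosphate pH 5.0, 0.01% Tween-20; 37 C, 40 min; Amplex Red detection 45 min RT; Hill fit → AC50.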
# GLA inh pH 4.5 = qHTS Assay for Inhibitors of Human alpha-Galactosidase at pH 4.5; purified enzyme, 4-MU-alpha-Gal fluorescence, pH 4.5; activity change, negative = inhibition, % at 105 µM; 230,000 tested, under 10 active; AID 1467, 2008;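 further: 0% = full activity with enzyme and -100% = basal without enzyme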
# Target sequence (P06280 whole entry, looked up): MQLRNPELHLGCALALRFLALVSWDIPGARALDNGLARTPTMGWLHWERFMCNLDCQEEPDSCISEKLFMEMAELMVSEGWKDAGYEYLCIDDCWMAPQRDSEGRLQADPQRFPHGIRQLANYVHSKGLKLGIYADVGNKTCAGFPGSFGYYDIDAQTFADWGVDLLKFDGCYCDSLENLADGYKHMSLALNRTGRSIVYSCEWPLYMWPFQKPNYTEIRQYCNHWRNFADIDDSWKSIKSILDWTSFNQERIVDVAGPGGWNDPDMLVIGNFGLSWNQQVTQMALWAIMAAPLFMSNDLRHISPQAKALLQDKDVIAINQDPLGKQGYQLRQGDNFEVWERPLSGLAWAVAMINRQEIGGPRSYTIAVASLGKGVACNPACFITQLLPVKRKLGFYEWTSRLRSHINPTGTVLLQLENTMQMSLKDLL
# GAA inhib = qHTS Assay for Inhibitors of Human alpha-Glucosidase as a Potential Chaperone Treatment of Pompe Disease. AID 1466, 2008. Lysosomal alpha-glucosidase (Homo sapiens), P10253. purified human GAA, 4-MU-alpha-glucoside fluorescence. actives 0.005% (n = 200,000). Potency, µM (series often up to 76.9 µM), for the others: top-dose activity change, negative = inhibition, usual class: inhibitors;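 further: potency means the concentration at half of the fitted maximal effect; plate controls were uninhibited enzyme wells for no effect and no-enzyme background for full effect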
#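 Human alpha-glucosidase, 4 nM, pre-mixed with test compounds before 400 uM 4-methylumbelliferyl substrate; 20 min room temperature at pH 5.0. Fluorescence read after pH 10 stop; AC50 values from Hill-equation fits.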
# N370S GC mod = qHTS Assay for Inhibitors and Activators of N370S glucocerebrosidase as a Potential Chaperone Treatment of Gaucher Disease. Lysosomal acid glucosylceramidase (Homo sapiens), P04062. actives 0.092% (n = 330,000). N370S GC spleen homogenate, 4MU-glucoside fluorescence. Potency, µM (top dose mostly 59.4 µM), for the others: top-dose activity change, negative = inhibition, actives largely listed as inhibitors;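 further: potency means the concentration at half of the fitted maximal effect; 0% = full enzyme activity and -100% = no enzyme basal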
# aGal spleen mod = qHTS Assay for Inhibitors and Activators of Human alpha-Galactosidase From Spleen Homogenate; Alpha-galactosidase A (Homo sapiens), P06280; human spleen homogenate, 4MU-alpha-Gal fluorescence, 40 min; Potency, µM (titrated, usually from 80 µM), without a hit: top-dose activity change, negative = inhibition, usual class: inhibitors; actives 0.008% (n = 240,000); AID 2107, 2009;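 further: potency means the concentration at half of the fitted maximal effect; 0% = enzyme with vehicle and -100% = no enzyme basal signal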
#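 Inhibition or activation of alpha-galactosidase in human spleen homogenate is scored by 4-MU fluorescence after 40 min at 37C, pH 5.0, with 1 mM substrate. AC50s come from concentration-response fitted to the Hill equation.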
# aGlu spleen mod = qHTS Assay for Inhibitors and Activators of Human alpha-Glucosidase From Spleen Homogenate; actives 0.006% (n = 240,000); Lysosomal alpha-glucosidase (Homo sapiens), P10253; human spleen homogenate, 4-MU-alpha-glucoside fluorescence; Potency, µM (top dose mostly 79.9 µM), inactives show top-dose activity change, negative = inhibition, usual class: inhibitors;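 further: potency means the concentration at half of the fitted maximal effect; 0% = enzyme with vehicle and -100% = no enzyme basal signal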
#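 Enzyme source: human spleen homogenate, 1 ug/well. Buffer 50 mM citric acid/K phosphate pH 5.0, 0.01% Tween-20. 4-MU-alpha-glucoside 1 mM; 37 C x 40 min; NaOH/glycine stop; fluorescence.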
# Active calls of the source: *; ? = inconclusive; · = no result given; ! = not active in a repeat; [ ] = dose if it differs, or a comment. Rows were chosen to be rich in hits. Some 0.41% of all compounds tested hit in one or more screens of this group. The call rests on the fitted dose curve; in most records, active means well fitted curve in the direction sought with a large enough effect; inconclusive means small, poorly fitted or top-dose-only effect, or another doubt; inactive means no such curve, though single readings can be large; an effect the other way counts as inactive or inconclusive.
SMILES,GAA glycogen mod,GLA inh pH 4.5,GAA inhib,N370S GC mod,aGal spleen mod,aGlu spleen mod
O=C(CN1CCN(S(=O)(=O)c2ccc(F)cc2)CC1)c1ccc(O)c(O)c1,9.7%,-12.4,?,?,-7.1%,-10.1%
CCOC(=O)CSc1nc2c(c(=O)[nH]1)C(C)(CC)Cc1ccccc1-2 (stereo unspecified),-3.6%,·,·,12.2%,·,·
Nc1nc(N2CCN(C(c3ccccc3)c3ccccc3)CC2)n[nH]1,?,0.7,4.5%,-6.8%,3.7%,-2.1%
NC(=O)/C(=N\O)c1ccccc1,10.1%,-2.3,?,-7.3%,10.1%,4.2%
O=C(c1ccccc1)c1ccc(OCCOCCN2CCN(Cc3ccccc3)CC2)cc1,22.0%,4.8,3.8%,14.1µM*,-11.3%,-6.9%
CCOc1ccc(S(=O)(=O)N(CC(=O)NCCc2ccc(OC)cc2)c2ccccc2)cc1,-5.2%[76.3 µM],·,·,·,·,·
CCOCCCNC(=O)CCCC1=NS(=O)(=O)c2ccccc2N1,1.7%,-3.4,2.4%,-9.5%,-2.7%,-2.0%
CCCCNC(=O)O[C@H]1C[C@@H]2CCN3C(=O)CCC(C)(C)[C@H](C1)[C@H]23,10.0%[76.3 µM],·,·,-7.0%,·,·
CC1(C)CC(=O)C=C(NCCc2ccccc2)C1,-12.8%[76.3 µM],·,·,-2.2%,·,·
Cc1ccc(Nc2cc(C)nc(-c3ccccc3)n2)cc1,-14.4%,·,·,3.16µM*,·,·
COc1cccc(CNC(=O)Nc2cccs2)c1,?,-6.1,-3.9%,-13.5%,5.7%,-17.1%
Cc1ccc2oc(=O)c(/C=C(\O)c3cccs3)nc2c1,12.6µM*,-1.8,·,0.3%,-4.2%,-1.7%
COc1ccc(C2=Nc3ccccc3OC2)cc1,25.1µM*,?,0.4%,21.3%,7.8%,1.6%
NC(N)=N/N=C/c1ccccc1,7.1%,-5.5,-2.9%,3.0%,0.5%,-1.3%
Cc1ccc(CNC(=O)Nc2cccs2)cc1,28.2µM*,-2.8,-5.6%,10.3%,5.8%,-6.6%
CCCC(=O)Nc1ccc(C(=O)COC(=O)c2c(C)noc2C)cc1,·,·,·,2.2%,·,·
CCOC(=O)N1CCN(c2ccc(O)cc2)CC1,25.1µM*,4.8,-6.4%,11.2%,0.0%,-0.1%
CC(C)C(c1nnnn1Cc1ccc(F)cc1)N1CCN(c2ccc(O)cc2)CC1 (stereo unspecified),7.03µM*,-5.1,14.1%,?,-11.2%,7.2%
N=c1c2c(-c3ccccc3)c(-c3ccccc3)n(Cc3ccco3)c2ncn1CCCN1CCOCC1,-5.8%,-12.1,-5.3%,-24.0%,-2.8%,-5.5%
Cc1c(Cl)cccc1N1C(=O)CC(N(O)c2ccccc2)C1=O (stereo unspecified),20µM*,-1.1,-11.3%,-1.2%,-2.0%,-4.1%
CC1CCCC(NC(=O)Nc2cccs2)C1C (stereo unspecified),14µM*,3.9,-21.9%,8.6%,1.6%,-7.7%
O=C(/C=C/c1ccc(Cl)cc1)Nc1ccccc1N1CCOCC1,-5.3%,-1.2,2.4%,9.0%,3.6%,1.7%
COc1ccc(-c2cc(-c3ccccc3)nc3c2COc2ccccc2-3)cc1,-1.0%[76.3 µM],·,·,·,·,·
FC(F)(F)c1ccccc1-c1nccc(NCc2cccs2)n1,·,·,·,3.16µM*,-3.8%,6.7%
NNc1nc(-c2ccccc2)cc(-c2ccccc2)n1,-16.5%,0.6,4.3%,3.6%,-14.2%,-2.8%
SMILES,GAA glycogen mod,GLA inh pH 4.5,GAA inhib,N370S GC mod,aGal spleen mod,aGlu spleen mod
C(=N\Nc1ccc2ccccc2n1)/c1ccc2c(c1)OCCO2,-28.5%,-3.6,?,-0.2%,-3.7%,-1.5%
CCOC(=O)c1c(/N=C/c2ccc(O)cc2O)sc2c1CCC2,35.5µM*,-15.2,1.8%,-14.9%,-9.3%,-12.0%
COc1ccc(NCCNc2ccc(OC)cc2)cc1,7.88µM*,5.3,0.7%,5.4%,-0.3%,-9.2%
Cc1cccc(Nc2c(-c3ccc(N4CCOCC4)cc3)nc3ncccn23)c1,35.5µM*,6.4,3.5%,9.1%,-1.3%,-3.5%
O=C(Nc1ccc2c(c1)OCO2)c1c(Cl)nc2sccn12,3.2%,-2.7,-2.8%,3.9%,3.9%,-3.9%
COc1ccccc1N1CCN(/N=C/c2ccc(O)c(O)c2)CC1,2.8µM*,6.5,9.8%,-16.0%,-7.4%,-4.6%
Cc1nnsc1C(=O)NNS(=O)(=O)c1cc(C(F)(F)F)cc(C(F)(F)F)c1,?,-6.1,4.1%,9.4%,5.7%,7.3%
COc1ccc(/C=N/NC2=NS(=O)(=O)c3ccccc32)cc1OC(C)=O,-26.3%,·,·,-4.7%,·,·
CCOC(=O)CN=C1CC(C)(C)CC2=C1Sc1ncnc(N(C)C)c1N2,28µM*,0.1,0.5%,-3.7%,5.8%,-0.5%
CSc1cccc(NC(=O)CNC(=O)c2ccc3c(c2)OCO3)c1,·,·,·,5.2%,·,·
O=c1c(-c2cc(F)cc(F)c2)nc2cnc(Nc3ccccc3)nc2n1C[C@H]1CCCO1,·,·,·,6.5%,-4.0%,3.4%
Cc1ccc(O)c(Nc2c3ccccc3nc3ccccc23)c1,11.2µM*,·,·,?,·,·
COC(=O)CNC(=O)C1CCN(S(=O)(=O)c2cccc3nsnc23)CC1,11.2µM*!,·,·,-26.5%,·,·
Cc1cc(C)cc(N(CC(=O)O)S(=O)(=O)c2c(C)[nH]c(=O)[nH]c2=O)c1,12.9%,-1.4,1.9%,-17.1%,-4.2%,0.6%
COc1cccc(-n2cc(C(=O)NCc3ccccc3OC)c3ccccc3c2=O)c1,39.8µM*,·,·,·,·,·
Cc1cc(O)ccc1Nc1nc(-c2cccs2)cs1,31.6µM*,-1.5,2.8%,-10.1%,-15.8%,-1.8%
CCN(C(=O)CN1CCC(C)CC1)c1c(N)n(Cc2ccccc2)c(=O)[nH]c1=O,·,·,·,-0.1%,·,·
